Assay outcomes from PubChem.
The list is not random: actives were taken first. Their share in the collection is about 8.9%.
ALDH1A1 inh: ALDH1A1 (human) enzyme inhibition; Purified ALDH1A1, NADH fluorescence, propionaldehyde substrate; Potency, µM (series often up to 75.3 µM), without a hit: top-dose activity, negative = inhibition, most hits filed as inhibitors; 220,000 compounds, 7.3% hits; AID 1030; active means well fitted inhibition curve with a large enough effect, not every such curve was filed as active; inconclusive means small, poorly fitted or top-dose-only effect, or another doubt; inactive means no such curve, though single readings can be large or run the other way;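 further: potency means the concentration at half of the fitted maximal effect; plate controls were no enzyme wells and a reference inhibitor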
Target sequence (P00352 whole entry, looked up): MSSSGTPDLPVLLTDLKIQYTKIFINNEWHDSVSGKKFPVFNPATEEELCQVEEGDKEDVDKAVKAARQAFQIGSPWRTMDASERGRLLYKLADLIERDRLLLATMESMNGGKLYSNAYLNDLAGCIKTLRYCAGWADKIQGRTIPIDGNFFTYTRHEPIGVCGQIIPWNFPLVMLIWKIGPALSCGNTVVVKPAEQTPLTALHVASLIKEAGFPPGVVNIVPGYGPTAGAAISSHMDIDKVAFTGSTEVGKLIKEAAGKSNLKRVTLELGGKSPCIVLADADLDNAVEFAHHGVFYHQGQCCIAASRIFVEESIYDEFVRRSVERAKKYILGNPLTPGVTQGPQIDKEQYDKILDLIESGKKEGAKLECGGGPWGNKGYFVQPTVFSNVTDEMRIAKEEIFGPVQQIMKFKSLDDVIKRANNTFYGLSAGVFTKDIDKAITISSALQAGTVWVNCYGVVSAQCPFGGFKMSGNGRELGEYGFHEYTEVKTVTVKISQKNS
IMPase Li cell: cell-permeable IMPase inhibitors with lithium potentiation; 210,000 compounds, 0.35% hits; CHO-M1 cells, IP1 TR-FRET (IP-One), carbachol + lithium; Potency, µM (top dose mostly 59.4 µM), without a hit: top-dose activity, negative = IMPase inhibition, hits mostly inhibitors; AID 1457;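 further: IP1 builds up when IMPase is blocked and the TR-FRET signal falls; potency means the concentration at half of the fitted maximal effect; plate controls were basal vehicle for no effect and high inhibitor control for full effect; nearly all actives have a fitted effect of over 50% in size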
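Test compounds were applied to CHO-M1 cells previously cultured for 16–30 h at 2000 per well. A small lithium amount accompanied them; after 30 min at 37C, IP1 was quantified by TR-FRET.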
NPSR antag: neuropeptide S receptor (human) antagonism, cAMP; Q6W5P4; CHO-NPSR cells, cAMP TR-FRET, antagonist mode; Potency, µM (highest dose often 38.3 µM), without a hit: top-dose activity change, negative = inhibition, most hits filed as inhibitors; 220,000 compounds, 1% hits; further: potency means the concentration at half of the fitted maximal effect; nearly all actives have a fitted effect of over 50% in size
12-hLO inh: inhibitors of human 12-lipoxygenase (ALOX12). Potency, µM (series often up to 57.1 µM), without a hit: top-dose activity change, negative = inhibition, usual class: inhibitors. 150,000 compounds, 0.12% hits. P18054. purified 12-hLO, xylenol orange hydroperoxide absorbance; further: potency means the concentration at half of the fitted maximal effect; nearly all actives have a fitted effect of over 55% in size
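Hydroperoxide formation by human 12-lipoxygenase from 40 uM arachidonic acid was followed colorimetrically via ferric-xylenol orange complex, using the 573/405 nm absorbance ratio. Enzyme concentration was 150 nM, with 30 min reaction at room temperature.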
HPGD block: HPGD (human) dehydrogenase inhibition. P15428. purified HPGD, NADH fluorescence kinetic, PGE2 substrate. Potency, µM, for the others: at the highest dose activity change, negative = inhibition, actives largely listed as inhibitors. 150,000 compounds, 4.3% hits. AID 894; active means well fitted inhibition curve with a large enough effect, not every such curve was filed as active; inconclusive means small, poorly fitted or top-dose-only effect, or another doubt; inactive means no such curve, though single readings can be large or run the other way; further: potency means the concentration at half of the fitted maximal effect
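20 nM HPGD preincubated 15 min at room temperature with compound in 50 mM Tris-HCl pH 8, 0.01% Tween 20. Started with 1 mM NAD+ and 30 uM prostaglandin E2; NADH fluorescence (360/450 nm) read 5 times over 30-s intervals, last minus first.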
IMPase cell inh: membrane-permeable compound that blocks inositol monophosphatase. inhibition (IP1 accumulation), % at 46.1 µM. 120,000 tested, under 10 active. P97697. CHO-M1 cells, IP1 accumulation, HTRF TR-FRET ratio. AID 901; active means well fitted curve in the direction sought with a large enough effect in the signal ratio, not every such curve was filed as active; inconclusive means small, poorly fitted or top-dose-only effect, or a change in a side signal; inactive means no such curve, though single readings can be large or run the other way; the % refers to the signal ratio;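 further: cells stimulated with carbachol in lithium chloride buffer; plate controls were DMSO basal wells for no effect and reference inhibitor wells for full effect; higher means more IMPase inhibition seen as more IP1 and lower FRET ratio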
Target sequence (P97697 whole entry, looked up): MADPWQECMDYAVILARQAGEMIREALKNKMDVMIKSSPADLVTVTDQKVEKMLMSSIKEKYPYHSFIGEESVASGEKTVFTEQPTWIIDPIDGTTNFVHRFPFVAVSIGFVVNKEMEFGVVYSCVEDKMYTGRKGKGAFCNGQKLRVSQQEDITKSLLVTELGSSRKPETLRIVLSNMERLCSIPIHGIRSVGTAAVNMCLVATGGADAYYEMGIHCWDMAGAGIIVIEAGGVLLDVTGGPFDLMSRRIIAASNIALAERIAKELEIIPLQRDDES
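Cellular IMPase inhibition is scored as a rise in cytosolic IP1, detected by competitive TR-FRET between d2-labelled IP1 and a europium anti-IP1 antibody. M1-expressing CHO cells were stimulated with carbachol for 30 min at 37C, with lithium (50 mM LiCl) present in the buffer.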
Starred values were filed as active, the others as inactive; [ ] = another dose, or the depositor's remark. Unless noted, the call rests on the fitted dose curve; in most records, active means well fitted curve in the direction sought with a large enough effect; inconclusive means small, poorly fitted or top-dose-only effect, or another doubt; inactive means no such curve, though single readings can be large; an effect the other way counts as inactive or inconclusive. Unless noted, on the % scale 0 is the no-effect control and ±100 the full control effect.

For Cc1ccc(C(=O)NC2c3ccccc3-c3ccccc32)cc1 the results were ALDH1A1 inh 7.2%, NPSR antag -0.3%[46.1 µM], 12-hLO inh 1.9% and IMPase cell inh -4.1.
Screening COc1cccc(CNC(=O)CCC2CCCN(c3cc(C)nc(N)n3)C2)c1 (configuration not stated) returned ALDH1A1 inh 5.0%, IMPase Li cell 13.9% and NPSR antag -19.6%.
Screening Cc1cc(C)c(S(=O)(=O)Nc2ccc(C(=O)O)c(O)c2)cc1C returned ALDH1A1 inh inconclusive, 12-hLO inh -9.7% and HPGD block -7.7%.
For Cc1nc2ccccn2c1C(=O)NNS(=O)(=O)c1ccc(C(C)(C)C)cc1 the results were ALDH1A1 inh 1.12µM*, IMPase Li cell 11.4%, NPSR antag 4.7%, 12-hLO inh -2.3% and HPGD block -1.2%.
Screening O=C(COc1ccccc1)N/N=C/c1ccc2c(c1)OCO2 returned ALDH1A1 inh -0.5%, IMPase Li cell -7.7% and NPSR antag -2.2%.
`CCN(CC)S(=O)(=O)c1ccc(N=Nc2c(C)[nH]n(C(N)=S)c2=O)cc1` gave ALDH1A1 inh 7.94µM*, IMPase Li cell 35.0%, NPSR antag -8.7%[46.1 µM], 12-hLO inh -19.6%, HPGD block 35.5µM* and IMPase cell inh 8.5.
Cc1nc(-c2ccc(NS(C)(=O)=O)cc2)cs1 was read as ALDH1A1 inh 12.5%, IMPase Li cell -3.4%[38.3 µM], NPSR antag -0.9%[46.1 µM], 12-hLO inh -1.2%, HPGD block 15.8µM* and IMPase cell inh -4.5.
For CN(C)S(=O)(=O)c1cc(C(=O)O)c(NC2CCCCC2)cc1Cl the results were ALDH1A1 inh inconclusive, IMPase Li cell 15.1%[38.3 µM], NPSR antag -4.4%[46.1 µM], 12-hLO inh -1.7%, HPGD block -24.2% and IMPase cell inh 0.8.
`C[C@@H](CS(=O)(=O)Cc1ccccc1)C(N)=O` gave ALDH1A1 inh 0.0%[13.5 µM], IMPase Li cell -2.0%, 12-hLO inh -2.2%[11.4 µM] and HPGD block -12.5%.
Screening COc1cccc(C2CC(=O)N3CN(c4ccccc4F)CSC3=C2C#N)c1 (configuration not stated) returned ALDH1A1 inh 25.1µM*, IMPase Li cell -7.2%[38.3 µM], NPSR antag -3.6%[46.1 µM], 12-hLO inh -18.3%, HPGD block inconclusive and IMPase cell inh -3.9.
For Cc1cc2nc(C)n(CCCNC(=O)Nc3ccc(C#N)cc3)c2cc1C the results were ALDH1A1 inh -2.7%, IMPase Li cell 39.9%[38.3 µM], NPSR antag -11.9%[46.1 µM], 12-hLO inh -0.4%, HPGD block -4.0% and IMPase cell inh 16.0.
Screening COc1ccc(C)cc1N1C(=N)/C(=C2/Nc3ccccc3S2)C(c2ccccc2)C1=O (configuration not stated) returned ALDH1A1 inh inconclusive, IMPase Li cell 11.9%, NPSR antag -19.1%, 12-hLO inh 0.0% and HPGD block -15.1%.
For COc1cc(OC)c(S(=O)(=O)Nc2ccccc2NC(=O)CN2CCOCC2)cc1NC(C)=O the results were ALDH1A1 inh 7.2%, IMPase Li cell 8.1% and NPSR antag -8.0%.
`Cc1ccc(NS(=O)(=O)c2ccc(N3CCN(c4ccc(O)cc4)CC3)c([N+](=O)[O-])c2)c(C)c1` gave ALDH1A1 inh 14.1µM*, IMPase Li cell 7.1%, NPSR antag -25.5%, 12-hLO inh -9.6% and HPGD block -5.5%.
`CCCN1C(=O)/C(=N\OCC(=O)NC23CC4CC(CC(C4)C2)C3)c2ccccc21` gave ALDH1A1 inh 0.282µM*, IMPase Li cell 1.3%, NPSR antag inconclusive, 12-hLO inh 0.1%, HPGD block 15.8µM* and IMPase cell inh -5.3.
Screening CN(C)S(=O)(=O)c1cccc(NC(=O)c2ccncc2)c1 returned ALDH1A1 inh 1.6%, IMPase Li cell 1.2%, NPSR antag 13.0%, 12-hLO inh -1.8% and HPGD block 0.0%.
CC1CCC(C(C)C)[C@H](OC(=O)c2ccccc2)C1 (some centres not stated) was read as ALDH1A1 inh -11.3%, IMPase Li cell -8.1%, 12-hLO inh 2.4% and HPGD block -5.8%.
Screening COCCCN1C(=O)/C(=C/c2ccc(CNS(=O)(=O)c3ccccc3)o2)C(C(=O)OC)=C1C returned ALDH1A1 inh 35.5µM*, IMPase Li cell 27.4% and NPSR antag -17.5%.
O=C(COc1ccccc1[N+](=O)[O-])N1CCN(S(=O)(=O)c2ccccc2)CC1 was read as ALDH1A1 inh -9.3%, IMPase Li cell 3.0% and NPSR antag -10.5%.
`Cc1ccc(CSCC(=O)Nc2ccc(F)cc2)cc1` gave ALDH1A1 inh -8.1%, IMPase Li cell 8.0%, NPSR antag -8.7%, 12-hLO inh -1.8%, HPGD block -10.7% and IMPase cell inh 8.8.
Screening COc1ccc(C2Nc3ccc4ccccc4c3-c3c2c(=O)oc2ccccc32)cc1 (configuration not stated) returned ALDH1A1 inh inconclusive, IMPase Li cell -29.4%[38.3 µM], NPSR antag 7.94µM*, 12-hLO inh -2.4%, HPGD block inconclusive and IMPase cell inh -6.7.
`CC(C)c1ccc(OCC(=O)Nc2cccc(C(=O)Nc3ccccc3C(=O)O)c2)cc1` gave ALDH1A1 inh 20µM*, IMPase Li cell -9.3% and NPSR antag -13.1%.
`CCS(=O)(=O)Nc1ccc(Cc2ccncc2)cc1` gave ALDH1A1 inh -13.5%, IMPase Li cell 37.0%[38.3 µM], NPSR antag -9.0%[46.1 µM], 12-hLO inh -7.1%, HPGD block 1.26µM* and IMPase cell inh 8.5.
`Cc1n[nH]c(=S)n(/N=C/c2cccc([N+](=O)[O-])c2)c1=O` gave ALDH1A1 inh inconclusive and NPSR antag -2.9%.
Screening CC(Sc1nc2ccccc2s1)C(=O)NC1CCCc2ccccc21 (configuration not stated) returned ALDH1A1 inh 12.6µM*, IMPase Li cell 13.9%, NPSR antag -26.2%[46.1 µM], 12-hLO inh -6.3%, HPGD block -3.7% and IMPase cell inh 8.9.
`CCOc1ccc(C2/C(=C(/O)c3ccc(OC)cc3)C(=O)C(=O)N2c2cc(C)on2)cc1OC` (configuration not stated) gave ALDH1A1 inh -6.5%, IMPase Li cell inconclusive, NPSR antag -11.1%[46.1 µM], 12-hLO inh 9.2%, HPGD block -13.0% and IMPase cell inh -12.9.
